According to PubChem BioAssay (NCI):
About 79,000 compounds went through this panel and 15% of them were active in at least one assay; those are over-represented in the sample as a whole. Activity calls are given as the source filed them. Cut-off read from the data, not from the text of the source: active = growth inhibition above about 70%; inactive = the rest.

How the values were obtained:
[1] = NCI Yeast Anticancer Drug Screen. Data for the rad50 strain (AID 155);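 note: 0% = growth of vehicle-only cultures of the same strain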; details: S. cerevisiae rad50 strain growth inhibition, stronger effect = higher value
In short: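 A DNA repair-deficient yeast mutant serves as the test organism; compound-induced growth inhibition is calculated against vehicle-treated cells.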

[2] = NCI Yeast Anticancer Drug Screen. Data for the mec2-1 strain (AID 157); details: S. cerevisiae mec2-1 strain, stronger effect = higher value
In short: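 Compounds were applied to mec2-1 yeast cells. Their growth was then compared with that of vehicle-treated cultures to give growth inhibition.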

[3] = NCI Yeast Anticancer Drug Screen. Data for the sgs1 mgt1 strain (AID 161);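 note: 0% = growth of cultures given vehicle only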; details: S. cerevisiae sgs1 mgt1 strain, stronger effect = higher value
In short: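 Percent growth inhibition was derived by comparing compound-exposed mutant yeast with vehicle-exposed cultures. The strain carries alterations in DNA damage repair.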

[4] = NCI Yeast Anticancer Drug Screen. Data for the cln2 rad14 strain (AID 165);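 note: 0% = growth equal to vehicle treated cultures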; details: S. cerevisiae cln2 rad14 strain, stronger effect = higher value
In short: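 Strain: cln2 rad14 yeast, altered in cell cycle control and DNA damage repair. Read-out: growth inhibition vs vehicle.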

[5] = NCI Yeast Anticancer Drug Screen. Data for the bub3 strain (AID 167); details: S. cerevisiae bub3 mutant strain, stronger effect = higher value
In short: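 Inhibition values come from growth of compound-treated mutant yeast normalised to vehicle-treated controls.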

[6] = NCI Yeast Anticancer Drug Screen. Data for the mlh1 rad18 strain (AID 175); details: S. cerevisiae mlh1 rad18 strain growth inhibition, stronger effect = higher value
In short: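 A repair-deficient yeast strain is exposed to test compound, and growth is scored relative to vehicle-treated controls.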

[7] = at 5.0 µM (retest, dose inferred, filed as 0.5)
[8] = at 50.0 µM (retest, dose inferred, filed as 5.0)

Measured: growth inhibition

COc1ccc(C2C3CCCC(C3=O)C(c3ccc(OC)cc3)N2N=O)cc1 (stereo not given)
active: [1]; at 50.0 µM 84% | [2]; at 50.0 µM 86.9% | [3]; [8] 77% | [4]; [8] 71% | [4]; at 50.0 µM 88.8% | [5]; [8] 72% | [5]; at 50.0 µM 85.2% | [6]; [8] 77% | [6]; at 50.0 µM 96.5%
inactive: [1]; [7] 0% | [1]; [8] 68% | [2]; [7] 11% | [2]; [8] 64% | [3]; [7] -4% | [3]; at 50.0 µM 59.5% | [4]; [7] -6% | [5]; [7] -2% | [6]; [7] -3%

CCCCN(CCCC)CC(O)c1ccc2cc(Cl)c3ccccc3c2c1 (stereo not given)
inactive: [1]; [7] 53% | [2]; [7] 40% | [4]; [7] 41% | [5]; [7] 57% | [6]; [7] 63%
active: [1]; [8] 99% | [1]; at 50.0 µM 99.6% | [2]; [8] 100% | [2]; at 50.0 µM 99.7% | [3]; [7] 85% | [3]; [8] 100% | [3]; at 50.0 µM 99.5% | [4]; [8] 99% | [4]; at 50.0 µM 99.4% | [5]; [8] 99% | [5]; at 50.0 µM 92.2% | [6]; [8] 100% | [6]; at 50.0 µM 99.4%

COc1ccc(C2CN(C(=O)c3ccccc3)N=C(c3ccccc3)O2)cc1 (stereo not given)
inactive: [1]; [7] -1% | [1]; [8] -16% | [2]; [7] -8% | [2]; [8] 1% | [3]; [7] 1% | [3]; [8] -46% | [4]; [7] -5% | [4]; [8] -8% | [5]; [7] -4% | [5]; [8] -67% | [6]; [7] -6% | [6]; [8] -6%
active: [1]; at 50.0 µM 93.7% | [2]; at 50.0 µM 93.2% | [3]; at 50.0 µM 93.7% | [4]; at 50.0 µM 90.2% | [5]; at 50.0 µM 90% | [6]; at 50.0 µM 95%

C1=C(c2ccccc2)SC=C(c2ccccc2)S1
active: [5]; at 50.0 µM 83%
inactive: [1]; [7] -5% | [1]; [8] -26% | [1]; at 50.0 µM -15.7% | [2]; [7] -14% | [2]; [8] -16% | [2]; at 50.0 µM 8.75% | [3]; [7] -2% | [3]; [8] 40% | [3]; at 50.0 µM -0.9% | [4]; [7] -9% | [4]; [8] -9% | [4]; at 50.0 µM -3.15% | [5]; [7] 23% | [5]; [8] 47% | [6]; [7] -6% | [6]; [8] -8% | [6]; at 50.0 µM -5.45%

CN(C)C=NCCNc1ccc([N+](=O)[O-])cn1
inactive: [1]; [7] -154% | [1]; [8] -166% | [1]; at 50.0 µM 4.4% | [2]; [7] -49% | [2]; [8] -57% | [2]; at 50.0 µM 4.2% | [3]; [7] -62% | [3]; [8] -66% | [3]; at 50.0 µM -6.6% | [4]; [7] -46% | [4]; [8] -59% | [4]; at 50.0 µM 24.5% | [5]; [7] -70% | [5]; [8] -77% | [5]; at 50.0 µM 19.8% | [6]; [7] -139% | [6]; [8] -120% | [6]; at 50.0 µM 3.6%

CCOC(=O)N/N=C/c1ccc([N+](=O)[O-])o1
active: [1]; at 50.0 µM 89.9% | [2]; at 50.0 µM 81.8% | [3]; at 50.0 µM 92.2% | [5]; [8] 77% | [5]; at 50.0 µM 82.1% | [6]; [8] 78% | [6]; at 50.0 µM 94%
inactive: [1]; [7] 11% | [1]; [8] 61% | [2]; [7] 2% | [2]; [8] 35% | [3]; [7] 3% | [3]; [8] 62% | [4]; [7] 1% | [4]; [8] 19% | [4]; at 50.0 µM 52% | [5]; [7] 17% | [6]; [7] 17%

CC(C)c1ccc2c(c1)CCC1C(C)(C(=O)O)CCCC21C (stereo not given)
active: [1]; [8] 97% | [1]; at 50.0 µM 95.1% | [2]; [8] 97% | [2]; at 50.0 µM 98.3% | [3]; at 50.0 µM 98% | [4]; [8] 98% | [4]; at 50.0 µM 96.9% | [5]; [8] 97% | [5]; at 50.0 µM 97.8% | [6]; [8] 97% | [6]; at 50.0 µM 97.5%
inactive: [1]; [7] 11% | [2]; [7] 8% | [3]; [7] 16% | [3]; [8] -15% | [4]; [7] 8% | [5]; [7] -9% | [6]; [7] 16%

O=C(Nc1cc(-c2ccccc2)[nH]n1)c1ccccc1
inactive: [1]; [7] 34% | [1]; [8] 36% | [1]; at 50.0 µM 33.4% | [2]; [7] 29% | [2]; [8] 37% | [2]; at 50.0 µM 16.1% | [3]; [7] 38% | [3]; [8] 58% | [3]; at 50.0 µM 23.9% | [4]; [7] 23% | [4]; [8] 25% | [4]; at 50.0 µM 18% | [5]; [7] 31% | [5]; at 50.0 µM 56.8% | [6]; [7] 46% | [6]; [8] 47% | [6]; at 50.0 µM 23.4%
active: [5]; [8] 73%

S=c1[nH]c2cc(Cl)ccc2s1.[Zn+2]
active: [1]; [8] 91% | [1]; at 50.0 µM 95.3% | [2]; [8] 96% | [2]; at 50.0 µM 97.8% | [3]; [8] 97% | [3]; at 50.0 µM 93.3% | [4]; [8] 95% | [4]; at 50.0 µM 96.7% | [5]; [8] 92% | [5]; at 50.0 µM 97% | [6]; [8] 96% | [6]; at 50.0 µM 97.5%
inactive: [1]; [7] -2% | [2]; [7] 8% | [3]; [7] 3% | [4]; [7] -2% | [5]; [7] 12% | [6]; [7] 0%

Cc1cc(N(CCOS(C)(=O)=O)CCOS(C)(=O)=O)ccc1C=Nc1ccccc1C(=O)O
active: [1]; [8] 76% | [1]; at 50.0 µM 83.5% | [2]; at 50.0 µM 74.3% | [3]; at 50.0 µM 79.8% | [6]; [8] 91% | [6]; at 50.0 µM 95.1%
inactive: [1]; [7] 7% | [2]; [7] 15% | [2]; [8] 66% | [3]; [7] 4% | [3]; [8] 62% | [4]; [7] 4% | [4]; [8] 57% | [4]; at 50.0 µM 68.2% | [5]; [7] -2% | [5]; [8] 31% | [5]; at 50.0 µM 38.5% | [6]; [7] 28%
